An excerpt weighted towards active compounds, which were near 9.2% of everything screened.
ELG1 DNA repair: qHTS screen for small molecules that inhibit ELG1-dependent DNA repair in human embryonic kidney (HEK293T) cells expressing luciferase-tagged ELG1 | Potency, µM (series often up to 46.1 µM), hits mostly inhibitors | HEK293T ELG1-luciferase reporter, luminescence, 16 h; DNA damage induced by 5-fluorouridine | 330,000 tested, 2.3% active; further: nearly all actives have a fitted effect of over 55% in size
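Cells (2,000 per well) received 5-fluorouridine plus test compound or DMSO and were incubated 16 hr at 37 °C, 5% CO2. Luciferase activity was read by luminescence 30 min after ONE-Glo addition; signal suppression marked inhibition of damage-induced ELG1 function.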
NPC1 prom act: qHTS Assay for NPC1 Promoter Activators; Huh7 NPC1 promoter luciferase reporter, 24 h; Potency, µM (highest dose often 9.22 µM), usual class: activators; 320,000 tested, 2.4% active; AID 485313, 2010; further: nearly all actives have a fitted effect of over 60% in size
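Huh7 cells stably carrying NPC1 promoter–luciferase, plated in Opti-MEM with 10% FBS for 2 h, were exposed to compound in DMSO for 24 h at 37 °C; luciferase reagent was added for 10 min and luminescence read.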
SMN2 splice up: qHTS Assay for Enhancers of SMN2 Splice Variant Expression; HEK293 SMN2-luciferase splicing reporter, luminescence, 30-36 h; Potency, µM (highest dose often 46.1 µM), usual class: activators; 210,000 tested, 2.8% active; AID 1458, 2008; further: nearly all actives have a fitted effect of over 55% in size
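HEK293 cells carry an SMN2 […]–luciferase reporter in which exon 7 inclusion puts luciferase in frame. Cells were plated 10-12 h before compound addition, then incubated 30-36 h at 37C. ONE-Glo luminescence was read; sodium butyrate at 4.5 mM final served as control.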
Rab9 prom act: qHTS Assay for Rab9 Promoter Activators; Huh7 Rab9 promoter-luciferase reporter, luminescence, 24 h; Potency, µM (series often up to 9.22 µM), actives largely listed as activators; 320,000 tested, 2.8% active; further: nearly all actives have a fitted effect of over 60% in size
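Measured in stably transfected Huh7 cells bearing a Rab9 promoter–luciferase construct: 24 h compound treatment at 37 °C, followed by luminescence detection.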
ELG1 genotoxic: qHTS screen for small molecules that induce genotoxicity in human embryonic kidney (HEK293T) cells expressing luciferase-tagged ELG1. Potency, µM (series often up to 46 µM), most hits filed as activators. AID 504466, 2011. HEK293T ELG1-luciferase reporter, luminescence, 16 h. 330,000 tested, 1.3% active; further: nearly all actives have a fitted effect of over 60% in size
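Screening used a luciferase reporter fused to human ELG1 in HEK293T cells. Luminescence was read on a CCD plate imager after 16 hr exposure and 30 min ONE-Glo incubation.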
FLuc counter: qHTS profiling assay for firefly luciferase inhibitor/activator using purifed enzyme and Km concentrations of substrates (counterscreen for miR-21 project). Luciferin 4-monooxygenase (Photinus pyralis), P08659. purified FLuc, Km substrates, luminescence inhibition. Potency, µM (top dose mostly 57.5 µM), most hits filed as inhibitors. 360,000 tested, 6.9% active; further: nearly all actives have a fitted effect of over 55% in size
Target sequence (P08659 whole entry, looked up): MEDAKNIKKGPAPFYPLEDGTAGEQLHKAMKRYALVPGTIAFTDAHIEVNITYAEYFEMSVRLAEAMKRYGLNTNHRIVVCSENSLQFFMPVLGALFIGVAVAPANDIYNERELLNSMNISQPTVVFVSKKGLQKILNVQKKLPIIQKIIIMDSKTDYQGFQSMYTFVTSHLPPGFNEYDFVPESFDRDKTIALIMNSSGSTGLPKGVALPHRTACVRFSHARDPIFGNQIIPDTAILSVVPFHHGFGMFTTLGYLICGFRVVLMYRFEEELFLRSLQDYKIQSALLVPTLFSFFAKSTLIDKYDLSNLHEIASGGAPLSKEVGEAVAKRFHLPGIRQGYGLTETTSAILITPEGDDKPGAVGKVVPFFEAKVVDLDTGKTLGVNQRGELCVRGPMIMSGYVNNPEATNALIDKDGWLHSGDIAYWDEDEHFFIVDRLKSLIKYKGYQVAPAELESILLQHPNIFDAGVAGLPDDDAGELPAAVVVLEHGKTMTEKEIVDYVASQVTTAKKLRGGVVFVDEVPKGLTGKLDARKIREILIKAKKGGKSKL
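Purified P. pyralis luciferase (10nM final) with 10uM D-luciferin and 10uM ATP (Km levels) in 50mM Tris acetate pH 7.5, 10mM Mg acetate, 0.01% Tween-20, 0.05% BSA; qHTS 6-point titration, ~60 µM downward; luminescence read.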
A number is an active result; . = inactive; ? = inconclusive; / = no result shown; [ ] = remark or other dose. The call rests on the fitted dose curve; in most records, active means well fitted curve in the direction sought with a large enough effect; inconclusive means small, poorly fitted or top-dose-only effect, or another doubt; inactive means no such curve, though single readings can be large; an effect the other way counts as inactive or inconclusive.

SMILES | ELG1 DNA repair | NPC1 prom act | SMN2 splice up | Rab9 prom act | ELG1 genotoxic | FLuc counter
Cc1ccc(-n2cc(CNCC3CC(=O)N(C4CC4)C3)c(-c3cccc(C)c3)n2)cc1 (configuration not stated) | ? | . | / | . | . | 21µM
Cc1nc(-c2ccc(NC(=O)C3CC3)cc2)cs1 | ? | 2.51µM | / | 2.82µM | 20.6µM | 10.7µM
C/C(=C\c1ccc(N)cc1)c1nc2ccccc2[nH]1 | ? | 2.5µM | / | 2.2µM | ? | 3µM
O=C(/C=C\c1cn(-c2ccccc2)nc1-c1ccccc1)Nc1nccs1 | . | . | . | . | . | ?
COc1ccc2c(c1)c(C(=O)CN1CCc3ccccc3C1)c(C)n2C | . | . | / | . | . | .
COc1ccc(NC(=O)Cn2c(=O)n(Cc3ccco3)c(=O)c3sc4ccccc4c32)cc1Cl | / | / | . | / | / | .
Cc1cc(C)c2[nH]c(C(=O)Nc3ccc4c(c3)OCO4)cc2c1 | . | ? | / | ? | . | 12µM
O=C(COc1ccccc1)NCC(=O)N/N=C/c1cc(Br)ccc1OCc1ccccc1 | ? | . | ? | . | . | .
COc1ccc(NC(=O)C2(c3ccc(NC(=O)c4ccc(C)cc4)cc3)CCCC2)cc1 | . | . | . | . | . | .
O=C(CCC(=O)c1cccs1)Nc1ccc(N2CCCCC2)cc1 | . | . | . | . | . | 19µM
CC(C)CC1(C)NC(=O)N(CC(=O)N2C(C)CCCC2C)C1=O (configuration not stated) | . | . | / | . | . | .
Cc1ccc(-c2cn3cccnc3n2)cc1 | ? | 2.82µM | / | ? | . | 15.1µM
COc1cccc(C(=O)/C=C/Nc2ccc(S(=O)(=O)Nc3onc(C)c3C)cc2)c1 | ? | . | . | . | . | 15µM
CCN1C(=NCc2ccco2)N[C@@H](c2cccc(F)c2)C(C(=O)OC)=C1C | . | . | / | . | . | .
CCN1CCN(Cc2ccc(NC(=O)Nc3ccccc3Cl)cc2)CC1 | ? | 4µM | ? | 3.5µM | 18µM | 6.7µM
Cn1cc(/C=C2/SC(=O)N(c3ccccc3)C2=O)c2ccccc21 | ? | ? | . | 6.31µM | . | 6.01µM
CCN(CC)S(=O)(=O)c1ccc(C(=O)NCCN2C(=O)S/C(=C\c3cccnc3)C2=O)cc1 | 14.6µM | . | . | . | . | .
O=C(c1ccccn1)N1CCCC(N2CCN(c3ccc(F)cc3)CC2)C1 (configuration not stated) | . | . | / | . | .[9.26 µM] | .
CC(=O)Nc1ccc(C(=O)CSc2nnnn2C)cc1 | . | . | / | . | . | .
COC(=O)c1sc(-c2ccccc2)cc1NC(=O)c1cccc(Cl)c1 | / | / | . | / | / | .
COC(=O)C1=C(C)N(Cc2ccccc2)C(=NCc2ccc(OC)cc2)N[C@H]1c1ccc(Br)cc1 | / | . | / | . | / | .
c1ccn2cc(-c3ccc4c(c3)OCO4)cc2c1 | ? | ? | 12.6µM | 3.16µM | ? | 3.38µM
C/C(=N\NC(=O)c1ccc(Cl)cc1)c1cccc(NC(=O)C(C)C)c1 | . | . | . | . | . | ?
CCOc1ccc(NC(=O)Nc2nc3ccc(S(C)(=O)=O)cc3s2)cc1 | . | . | / | . | . | .
Cc1cc(C)c(NS(=O)(=O)c2cc(-c3cnc(C4CC4)o3)ccc2C)c(C)c1 | / | / | / | / | / | .
SMILES | ELG1 DNA repair | NPC1 prom act | SMN2 splice up | Rab9 prom act | ELG1 genotoxic | FLuc counter
CCOC(=O)c1ccc(NC(=O)N2CCc3ccccc32)cc1 | ? | 1.8µM | 16µM | 1.8µM | 8.2µM | 1.9µM
COc1ccc(S(=O)(=O)N2CCOCC2)cc1NC(=O)CSc1nnc2n1CCCCC2 | . | / | / | / | . | /
COc1ccccc1C(=O)N/N=C/c1ccc2c(c1)OCO2 | ? | 2.8µM | / | ? | ? | 11µM
O=C(COc1ccc(Br)cc1)N1CCC(c2ccccc2)C1 (configuration not stated) | . | . | . | . | . | ?
O=C(Nc1cccc(Cl)c1)Nc1ccc2c(c1)OCO2 | ? | 2.5µM | 10µM | 1.6µM | . | 6.7µM
Cc1cc(C)c2nc(N3CCN(C(=O)c4cccs4)CC3)sc2c1 | ? | . | / | . | . | ?
CC(=O)/C=C(\C)N=Nc1c(O)[nH]c2ccccc12 | ? | . | / | . | . | 13µM
COc1ccc(-c2cn3c(n2)sc2cc(C(=O)Nc4ccc(C)cc4C)ccc23)cc1 | / | / | / | / | / | .
COc1ccc(C(=O)Nc2cccnc2)cc1 | ? | . | . | ? | ? | ?
Cc1cc(Nc2ccc(Cl)cc2)n2ncnc2n1 | . | . | / | . | . | .
CCCCNC(=S)Nc1ccc(SC(F)F)cc1 | . | . | . | . | . | 17µM
CN(CC(=O)Nc1ccccc1Cl)C(=O)COC(=O)c1ccc([N+](=O)[O-])s1 | ? | / | / | / | . | /
O=C(Nc1cccc(NC(=S)NC(=O)c2cccs2)c1)c1ccccc1 | . | . | . | . | . | .
CN1CCN(c2ccc(NC(=O)c3sc4ccccc4c3Cl)cc2)CC1 | ? | 2.5µM | . | 1µM | ? | 1.9µM
CC1CC1C(=O)OCC(=O)NCc1ccccc1 (configuration not stated) | . | / | / | / | . | /
CCOC(=O)c1sc2ccccc2c1S(=O)(=O)Nc1cc(OC)ccc1OC | / | / | / | / | / | .
CCOC(=O)c1cc2ccc3ccccc3c2s1 | ? | ? | ? | ? | ? | 5.4µM
COc1cc(/C=C/C(=O)O)ccc1OS(=O)(=O)c1c(C)cc(C)cc1C | ? | . | / | . | . | .
CSc1ccccc1NC(=O)c1c(Br)cnn1C | . | . | . | . | . | .
COC(=O)C1CCCCN1C(=O)c1ccc2oc(Cc3ccccc3)nc2c1 (configuration not stated) | ? | 3.55µM | / | ? | ? | 15.1µM
Cc1ccc(-c2cc(C(=O)NCCc3ccccn3)c3ccccc3n2)c(C)c1 | ? | . | . | . | . | .
Cc1ccc(Cl)cc1NC(=O)C1CCCN(S(=O)(=O)c2c(C)noc2C)C1 (configuration not stated) | ? | . | . | . | / | .
CCc1nnc(NC(=O)c2cccc(NC(=O)C(C)C)c2)s1 | ? | ? | 16µM | ? | . | ?
COc1ccc(-c2ccc3ccccc3n2)cc1 | ? | 0.71µM | 13µM | 0.4µM | 0.92µM | 1.2µM
C=CCn1c(N)c(C(=O)Nc2ccc(C)cc2)sc1=S | ? | ? | . | 2.8µM | ? | 1.2µM
SMILES | ELG1 DNA repair | NPC1 prom act | SMN2 splice up | Rab9 prom act | ELG1 genotoxic | FLuc counter
Cc1csc(NC(=O)c2sc3nc(-c4cccs4)ccc3c2N)n1 | ? | . | . | . | ? | 3.79µM
CC1=CC(C)(C)Nc2ccc(OC(=O)c3ccco3)cc21 | ? | . | . | . | . | 21µM
N=C1/C(=C/c2ccc(-c3cccc(C(=O)O)c3)o2)C(=O)N=C2SC=C(c3ccccc3)N12 | ? | . | . | . | . | 24µM
CCOc1cc(C(F)(F)F)cnc1/C(N)=N/O | . | . | / | . | . | .
c1cnc2nc(-c3ccc4c(c3)OCO4)cn2c1 | ? | ? | / | 2.51µM | ? | 9.53µM
CCOC(=O)CN(C(=O)COC(=O)C1(c2ccccc2)CC1)c1ccc(F)cc1 | . | . | / | . | . | .
